{"source": "PubChem BioAssay AID1209", "about": "(Sanford-Burnham Center for Chemical Genomics, 2008)", "note": "Hit rate of the full screen: of about 190,000 compounds, about 810 (0.43%) were called active. Many of the other results were omitted from the sample, so actives are more common in it than they were. Values without a mark were called inactive. Cut-off read from the data, not from the text of the source: active = inhibition above about 50%; inactive = the rest.", "data": [{"molecular_target": "Mannose-6-phosphate isomerase (Homo sapiens) (UniProt P34949)", "sequence (P34949 whole entry, looked up)": "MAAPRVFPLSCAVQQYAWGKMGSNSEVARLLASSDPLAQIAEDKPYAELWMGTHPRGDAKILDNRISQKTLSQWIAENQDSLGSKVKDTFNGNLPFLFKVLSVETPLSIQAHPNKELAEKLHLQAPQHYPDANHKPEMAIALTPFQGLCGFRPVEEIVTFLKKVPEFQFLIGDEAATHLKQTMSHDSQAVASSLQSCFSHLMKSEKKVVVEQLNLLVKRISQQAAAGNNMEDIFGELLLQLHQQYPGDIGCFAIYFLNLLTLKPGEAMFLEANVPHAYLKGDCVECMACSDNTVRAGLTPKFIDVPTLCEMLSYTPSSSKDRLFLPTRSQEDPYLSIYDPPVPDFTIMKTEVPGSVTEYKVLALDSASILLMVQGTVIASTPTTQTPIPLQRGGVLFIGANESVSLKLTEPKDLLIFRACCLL", "assay": "MPI enzyme activity inhibition – biochemical, fluorescence intensity, coupled assay, primary screen (AID 1209);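 note: plate controls were DMSO vehicle for no effect and wells lacking substrate for full effect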", "settings": "purified PMI enzyme, at 20 µM, hits give high values", "values": [{"smiles": "[N-]=[N+]=CC(=O)CNC(=O)[C@@H](Cc1ccccc1)N1C(=O)c2ccccc2C1=O", "inhibition": "-1.7%"}, {"smiles": "O=Cc1cn(-c2ccc(F)cc2)c2ccccc12", "inhibition": "4.3%"}, {"smiles": "O=C(CSc1nccc(=O)[nH]1)Nc1ccc(F)c(Cl)c1", "inhibition": "1.7%"}, {"smiles": "CCOc1ccc(S(=O)(=O)Nc2ccc(O)c(Sc3ncn[nH]3)c2)cc1", "inhibition": "3.2%"}, {"smiles": "Nc1ccc(N(CCO)CCO)cc1", "inhibition": "4.7%"}, {"smiles": "COC(=O)c1nc2ccc(N3CCOCC3)cc2c(C)c1C(=O)OC", "inhibition": "23.5%"}, {"smiles": "CNC(=S)N1CCc2cc(OC)c(OC)cc2C1COc1ccc(F)cc1", "note": "(stereo unspecified)", "inhibition": "10.3%"}, {"smiles": "CN(CCO)C1=CC(=O)CC(C)(C)C1", "inhibition": "-12.5%"}, {"smiles": "COc1cc(/C=C2\\SC(c3ccc(C)cc3)=NC2=O)cc(OC)c1O", "inhibition": "26.7%"}, {"smiles": "Cc1cc2n(n1)SC(Nc1ccc(F)cc1)N2", "note": "(stereo unspecified)", "inhibition": "64.5% (active)"}, {"smiles": "Cc1ccc(-n2nc3ccc(N)cc3n2)cc1", "inhibition": "38.7%"}, {"smiles": "Cn1cnnc1SCc1nc(N)nc(Nc2ccccc2)n1", "inhibition": "0.3%"}, {"smiles": "Cc1cc(C)c(Nc2cc(S(=O)(=O)O)c(N)c3c2C(=O)c2ccccc2C3=O)c(C)c1", "inhibition": "91.5% (active)"}, {"smiles": "COCc1cc(C)nc(N2CCNCC2)c1C#N", "inhibition": "-0.4%"}, {"smiles": "OCc1c(Cl)nc2ccccn12", "inhibition": "-8.7%"}, {"smiles": "NC(=S)Nn1c(CCC(=O)O)ccc1-c1ccccc1", "inhibition": "14.4%"}, {"smiles": "CCOC(=O)C1CCN(Cc2ccc(OC)c(C)c2OC)CC1", "inhibition": "-4.3%"}, {"smiles": "COC(=O)c1sc(=S)n(-c2cccc(Cl)c2)c1N", "inhibition": "75.9% (active)"}, {"smiles": "CCOC(=O)N1CCN(Cc2ccc(F)cc2F)CC1", "inhibition": "-1.3%"}, {"smiles": "O=C(NCCO)C1CCN(S(=O)(=O)c2ccc(F)cc2)CC1", "inhibition": "10.2%"}, {"smiles": "NS(=O)(=O)c1ccc(CCNC(=O)CSc2ccc3ccccc3c2)cc1", "inhibition": "-13.1%"}, {"smiles": "CCn1c(SCC(=O)N2CCN(c3ccc(F)cc3)CC2)nnc1-c1ccncc1", "inhibition": "8.1%"}, {"smiles": "COC(=O)[C@@]1(Cc2ccc(F)cc2)[C@H]2c3cc(C(=O)N4CCCC4)n(CCc4ccc(O)c(O)c4)c3C[C@H]2CN1C(=O)c1ccccc1", "inhibition": "50.8% (active)"}, {"smiles": "O=[N+]([O-])C1=CC=C2C(=NC3(CCCCC3)N2O)C1=NC1CCCCC1", "inhibition": "87.5% (active)"}, {"smiles": "N#Cc1c(NC(=O)CSc2n[nH]c(Cc3ccccc3)n2)oc(-c2ccccc2)c1-c1ccccc1", "inhibition": "-1.5%"}, {"smiles": "Cc1cc([N+](=O)[O-])nn1CCCC(=O)Nc1sc2c(c1C(N)=O)CCC(C)C2", "note": "(stereo unspecified)", "inhibition": "9.5%"}, {"smiles": "COc1cc(C(=S)N2CCCC2)cc(OC)c1O", "inhibition": "17.5%"}, {"smiles": "Fc1ccc(Nc2nc3ccccc3s2)cc1", "inhibition": "7.9%"}, {"smiles": "COc1cccc(C(=O)OCC(=O)NCCc2ccccc2)c1OC", "inhibition": "-5.9%"}, {"smiles": "O=C(NCc1cccnc1)c1ccc(COc2ccc3c(c2)CCC3)o1", "inhibition": "11%"}, {"smiles": "O=C(CSc1nc2cc(Cl)ccc2s1)Nc1cccc(S(=O)(=O)N2CCOCC2)c1", "inhibition": "15.2%"}, {"smiles": "O=C(/N=C1\\NC(=O)C(F)(C(F)(F)F)S1)NC1CCCCC1", "note": "(stereo unspecified)", "inhibition": "74.7% (active)"}, {"smiles": "CCN=c1scc(C)n1/N=C/c1ccsc1", "inhibition": "-6.7%"}, {"smiles": "Cc1c(N=C2C=C(Br)C(=O)C(Br)=C2)c(=O)n(-c2ccccc2)n1C", "inhibition": "64.3% (active)"}, {"smiles": "CC(NS(=O)(=O)c1ccccc1)C(c1cccs1)N1CCN(C)CC1", "note": "(stereo unspecified)", "inhibition": "1.7%"}, {"smiles": "O=[N+]([O-])C1=CC=C2C(=NC3(CCCCC3)N2O)C1=NCCO", "inhibition": "81.4% (active)"}, {"smiles": "Cc1ccccc1-n1nnnc1SCc1ncc(-c2ccccc2)o1", "inhibition": "5.3%"}, {"smiles": "CCCN1CCCc2ccccc21", "inhibition": "-40.1%"}, {"smiles": "CC(=O)NC1C(=O)N=C(SCC(=O)Nc2sc3c(c2C#N)CCCCCC3)NC1=O", "note": "(stereo unspecified)", "inhibition": "66.1% (active)"}, {"smiles": "CCCOc1ccc(C(=O)CCN2CCN(C(=O)OCC)CC2)cc1", "inhibition": "-7.1%"}, {"smiles": "O=c1[nH]c2cc3c(cc2cc1CN(Cc1cccnc1)C(=S)NCc1ccco1)OCO3", "inhibition": "53.9% (active)"}, {"smiles": "c1ccc(CC2CCN(Cc3nc(-c4ccccc4)no3)CC2)cc1", "inhibition": "16.3%"}, {"smiles": "c1ccc(Cc2nnc3n2N=C(c2ccccc2)CS3)cc1", "inhibition": "13.3%"}, {"smiles": "O=c1c(-c2ccc(O)cc2)coc2cc(OC3OC(CO)C(O)C(O)C3O)cc(O)c12", "note": "(stereo unspecified)", "inhibition": "-6.4%"}, {"smiles": "CC1=C(C(=O)Nc2ccccn2)C(c2ccccc2Cl)NC(=S)N1", "note": "(stereo unspecified)", "inhibition": "-6.6%"}, {"smiles": "CCOc1ccccc1N(C(=O)c1ccco1)C(C(=O)NC1CCCC1)c1cccnc1", "note": "(stereo unspecified)", "inhibition": "5.1%"}]}]}
